From PubChem BioAssay AID1159580 (chemical genetic matrix, 2015)
Out of some 5,500 compounds screened, about 2,000 (36%) were called active. Roughly 18% stayed inconclusive and do not appear here. The list shows a part of the results. Unmarked numbers belong to inactive results. No stated cut-off is given here; in the data, active means normalized growth mostly below about 0.91 (no sharp cut-off); inconclusive means no clear call, values can overlap the other calls; inactive means mostly above about 0.92.

Assay: chemical genetic growth profiling, strain panel (AID 1159580);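 further: tested at 20 µM; growth read once vehicle control cultures reached saturation at 30 °C; 1 = growth at the plate median or of vehicle wells; lower values mean less growth of the strain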
Conditions: S. cerevisiae deletion strains, growth OD

C=Cc1c(SC)sc(C(=O)O)c1C
normalized growth (locus YAL013W, strain DEP1, active compounds read low): 0.869 (active)
normalized growth (locus YBR229C, strain ROT2, active compounds read low): 0.766 (active)
normalized growth (locus YCL061C, strain MRC1, active compounds read low): 0.746 (active)
normalized growth (locus YDL101C, strain DUN1, active compounds read low): 0.705 (active)
normalized growth (locus YDL134C, strain PPH21, active compounds read low): 1.01
normalized growth (locus YDR150W, strain NUM1, active compounds read low): 0.869
normalized growth (locus YEL061C, strain CIN8, active compounds read low): 0.999
normalized growth (locus YGR078C, strain PAC10, active compounds read low): 0.794 (active)
normalized growth (locus YHR030C, strain SLT2, active compounds read low): 1.05
normalized growth (locus YHR087W, strain rtc3, active compounds read low): 0.761 (active)
normalized growth (locus YJL187C, strain SWE1, active compounds read low): 1.05
normalized growth (locus YJR043C, strain POL32, active compounds read low): 0.807 (active)
normalized growth (locus YJR075W, strain HOC1, active compounds read low): 0.636 (active)
normalized growth (locus YLR039C, strain RIC1, active compounds read low): 0.795
normalized growth (locus YLR058C, strain SHM2 (second series), active compounds read low): 0.889 (active)
normalized growth (locus YLR085C, strain ARP6, active compounds read low): 1.05
normalized growth (locus YLR262C, strain YPT6, active compounds read low): 0.776 (active)
normalized growth (locus YML094W, strain GIM5, active compounds read low): 1.01
normalized growth (locus YMR219W, strain ESC1, active compounds read low): 0.804 (active)
normalized growth (locus YMR263W, strain SAP30, active compounds read low): 0.869 (active)
normalized growth (locus YNL128W, strain TEP1, active compounds read low): 1.04
normalized growth (locus YNL153C, strain GIM3, active compounds read low): 0.771 (active)
normalized growth (locus YNL298W, strain CLA4 (second series), active compounds read low): 1.02
normalized growth (locus YNL322C, strain KRE1, active compounds read low): 0.865 (active)
normalized growth (locus YNR030W, strain Alg12, active compounds read low): 0.979
normalized growth (locus YOL006C, strain TOP1, active compounds read low): 1.07
normalized growth (locus YPL241C, strain CIN2, active compounds read low): 0.966
normalized growth (locus YPR135W, strain CTF4, active compounds read low): 1.1
